Among the data in PubChem BioAssay (NCI) are growth inhibition values, retold here.

Assay [1] in a line: NCI Yeast Anticancer Drug Screen. Data for the rad50 strain (AID 155).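 Further: 0% = growth of vehicle-only cultures of the same strain.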 The settings on record: S. cerevisiae rad50 strain growth inhibition, stronger effect = higher value. The essentials:
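A DNA repair-deficient yeast mutant serves as the test organism; compound-induced growth inhibition is calculated against vehicle-treated cells.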

The nature of assay [2]: NCI Yeast Anticancer Drug Screen. Data for the mec2-1 strain (AID 157). The note with it: S. cerevisiae mec2-1 strain, stronger effect = higher value. The procedure, abridged: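 Readout is yeast growth inhibition, normalised to vehicle-treated controls, in the mec2-1 strain exposed to compound.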
Assay [3] can be described thus: NCI Yeast Anticancer Drug Screen. Data for the sgs1 mgt1 strain (AID 161).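 Further: 0% = growth of cultures given vehicle only.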 The note with it: S. cerevisiae sgs1 mgt1 strain, stronger effect = higher value. The procedure, abridged: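 Growth of a repair-deficient yeast mutant was monitored after compound treatment and expressed as inhibition relative to vehicle-treated cultures.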
A short description of assay [4]: NCI Yeast Anticancer Drug Screen. Data for the cln2 rad14 strain (AID 165).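 Further: 0% = growth equal to vehicle treated cultures.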 The settings on record: S. cerevisiae cln2 rad14 strain, stronger effect = higher value. The procedure, abridged: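 Relative to vehicle controls, growth inhibition of compound-treated cln2 rad14 yeast was recorded.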
A short description of assay [5]: NCI Yeast Anticancer Drug Screen. Data for the bub3 strain (AID 167). The note with it: S. cerevisiae bub3 mutant strain, stronger effect = higher value. The procedure, abridged: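 Inhibition values come from growth of compound-treated mutant yeast normalised to vehicle-treated controls.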
Assay [6] is described as follows: NCI Yeast Anticancer Drug Screen. Data for the mlh1 rad18 strain (AID 175). The settings on record: S. cerevisiae mlh1 rad18 strain growth inhibition, stronger effect = higher value. The procedure, abridged: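 Test agents were incubated with a yeast strain of defined genotype (DNA damage repair defect). Inhibition of growth was derived by comparison with vehicle-exposed cultures.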

Where [7] appears, read: at 5.0 µM (retest, dose inferred, filed as 0.5).
Setting [8] is: at 50.0 µM (retest, dose inferred, filed as 5.0).

The panel holds about 79,000 compounds, 15% with a hit somewhere; the sample as a whole holds those more often. Values without a mark were called inactive. Active and inactive are the calls of the source. No stated cut-off is given here; in the data, active means growth inhibition above about 70%; inactive means the rest.

Take `CC/C(=C/c1ccc(OC)cc1)[N+](=O)[O-]`: the growth inhibition in assay [1] (setting [7]) was 80% (active); in assay [1] (setting [8]), 99% (active); in assay [1] (at 50.0 µM), 99.2% (active); in assay [2] (setting [7]), 35%; in assay [2] (setting [8]), 100% (active); in assay [2] (at 50.0 µM), 99.7% (active). The growth inhibition is 46% in assay [3] (setting [7]); 99% (active) in assay [3] (setting [8]); 99.5% (active) in assay [3] (at 50.0 µM); 20% in assay [4] (setting [7]); 100% (active) in assay [4] (setting [8]); 99% (active) in assay [4] (at 50.0 µM). The growth inhibition in assay [5] (setting [7]) was 49%; in assay [5] (setting [8]), 99% (active); in assay [5] (at 50.0 µM) it was 99.3% (active); in assay [6] (setting [7]), 40%; in assay [6] (setting [8]), 99% (active); in assay [6] (at 50.0 µM), 99.2% (active).

Turning to `O=P(CCP(=O)(c1ccccc1)c1ccccc1)(c1ccccc1)c1ccccc1.[Cl][Sn]([Cl])([c]1ccccc1)[c]1ccccc1`, the growth inhibition was 82% (active) in assay [1] (setting [7]); 97% (active) in assay [1] (setting [8]); 87.7% (active) in assay [1] (at 50.0 µM); 45% in assay [2] (setting [7]); 99% (active) in assay [2] (setting [8]); 90.1% (active) in assay [2] (at 50.0 µM). In addition, the growth inhibition is 91% (active) in assay [3] (setting [7]); 98% (active) in assay [3] (setting [8]); 88.5% (active) in assay [3] (at 50.0 µM); 32% in assay [4] (setting [7]); 97% (active) in assay [4] (setting [8]); 88.8% (active) in assay [4] (at 50.0 µM). The growth inhibition was 81% (active) in assay [5] (setting [7]); 98% (active) in assay [5] (setting [8]); 88% (active) in assay [5] (at 50.0 µM); 88% (active) in assay [6] (setting [7]); 95% (active) in assay [6] (setting [8]); 91.6% (active) in assay [6] (at 50.0 µM).

Take `CCOc1c(Br)cc(N=Cc2ccc(N(CCCl)CCCl)c(OC)c2)cc1Br`: the growth inhibition in assay [1] (setting [7]) was 6%; in assay [1] (setting [8]), 80% (active); in assay [1] (at 50.0 µM), 85.2% (active); in assay [2] (setting [7]), -5%; in assay [2] (setting [8]), 79% (active); in assay [2] (at 50.0 µM), 45.8%. Further, the growth inhibition is -86% in assay [3] (setting [7]); 69% in assay [3] (setting [8]); 76.2% (active) in assay [3] (at 50.0 µM); -3% in assay [4] (setting [7]); 49% in assay [4] (setting [8]); 44.4% in assay [4] (at 50.0 µM). The growth inhibition in assay [5] (setting [7]) was -11%; in assay [5] (setting [8]), -16%; in assay [5] (at 50.0 µM), -15.8%; in assay [6] (setting [7]), 73% (active); in assay [6] (setting [8]), 95% (active); in assay [6] (at 50.0 µM), 86.8% (active).

As for `O=c1oc2ccccc2c(O)c1C(C/C(CCN1CCCC1)=N/O)c1ccccc1` (configuration not stated), the growth inhibition is 28% in assay [1] (setting [7]); 28% in assay [1] (setting [8]); 79.8% (active) in assay [1] (at 50.0 µM); 22% in assay [2] (setting [7]); 22% in assay [2] (setting [8]); 81.7% (active) in assay [2] (at 50.0 µM). Moreover, the growth inhibition is 16% in assay [3] (setting [7]); 16% in assay [3] (setting [8]); 76.8% (active) in assay [3] (at 50.0 µM); -3% in assay [4] (setting [7]); -3% in assay [4] (setting [8]); 64.2% in assay [4] (at 50.0 µM). Also, the growth inhibition in assay [5] (setting [7]) is 9%; in assay [5] (setting [8]), 9%; in assay [5] (at 50.0 µM), 72.4% (active); in assay [6] (setting [7]), 10%; in assay [6] (setting [8]), 10%; in assay [6] (at 50.0 µM) it was 79.2% (active).

For `C1=C(/C=C2\CCCc3c(-c4ccccc4)cc(-c4ccccc4)[o+]c32)CCC/C1=C\C1=C2OC(c3ccccc3)=CC(c3ccccc3)=C2CCC1`, the growth inhibition in assay [1] (setting [7]) was -11%; in assay [1] (setting [8]), 14%; in assay [1] (at 50.0 µM), 36.6%; in assay [2] (setting [7]), 3%; in assay [2] (setting [8]), 2%; in assay [2] (at 50.0 µM) it was 52.8%. Also, the growth inhibition in assay [3] (setting [7]) is 4%; in assay [3] (setting [8]) it was -8%; in assay [3] (at 50.0 µM), 66.6%; in assay [4] (setting [7]), 18%; in assay [4] (setting [8]), 25%; in assay [4] (at 50.0 µM), 40.9%. The growth inhibition is 10% in assay [5] (setting [7]); 30% in assay [5] (setting [8]); 71.2% (active) in assay [5] (at 50.0 µM); 3% in assay [6] (setting [7]); 35% in assay [6] (setting [8]); 31.9% in assay [6] (at 50.0 µM).

For the molecule `NC[CH2][Sn]([c]1ccccc1)([CH]1CCCCC1)[CH]1CCCCC1`, the growth inhibition in assay [1] (setting [7]) is 99% (active); in assay [1] (setting [8]), 98% (active); in assay [1] (at 50.0 µM) it was 99% (active); in assay [2] (setting [7]), 100% (active); in assay [2] (setting [8]), 99% (active); in assay [2] (at 50.0 µM) it was 98.7% (active). In addition, the growth inhibition in assay [3] (setting [7]) is 100% (active); in assay [3] (setting [8]), 99% (active); in assay [3] (at 50.0 µM), 93.3% (active); in assay [4] (setting [7]), 98% (active); in assay [4] (setting [8]) it was 98% (active); in assay [4] (at 50.0 µM) it was 97.5% (active). The growth inhibition is 98% (active) in assay [5] (setting [7]); 98% (active) in assay [5] (setting [8]); 98.5% (active) in assay [5] (at 50.0 µM); 100% (active) in assay [6] (setting [7]); 98% (active) in assay [6] (setting [8]); 98.9% (active) in assay [6] (at 50.0 µM).

On to `CC1=C2C(=CC(C)(C)[C@@H]2O)C(=O)[C@](C)(O)C12CC2`, for which the growth inhibition is 44% in assay [1] (setting [7]); 92% (active) in assay [1] (setting [8]); 80.6% (active) in assay [1] (at 50.0 µM); 12% in assay [2] (setting [7]); 96% (active) in assay [2] (setting [8]); 89.8% (active) in assay [2] (at 50.0 µM). Besides, the growth inhibition is 53% in assay [3] (setting [7]); 91% (active) in assay [3] (setting [8]); 80.8% (active) in assay [3] (at 50.0 µM); 23% in assay [4] (setting [7]); 90% (active) in assay [4] (setting [8]); 84.8% (active) in assay [4] (at 50.0 µM). The growth inhibition in assay [5] (setting [7]) was 12%; in assay [5] (setting [8]) it was 39%; in assay [5] (at 50.0 µM), 7.1%; in assay [6] (setting [7]) it was 35%; in assay [6] (setting [8]), 91% (active); in assay [6] (at 50.0 µM), 78.3% (active).

For `O=C(CBr)OC1CCCCC1`, the growth inhibition in assay [1] (setting [7]) was 73% (active); in assay [1] (setting [8]), 97% (active); in assay [1] (at 50.0 µM), 91% (active); in assay [2] (setting [7]), 41%; in assay [2] (setting [8]), 98% (active); in assay [2] (at 50.0 µM) it was 69.4%. For the same molecule, the growth inhibition in assay [3] (setting [7]) is 55%; in assay [3] (setting [8]), 98% (active); in assay [3] (at 50.0 µM), 87.4% (active); in assay [4] (setting [7]), 24%; in assay [4] (setting [8]) it was 80% (active); in assay [4] (at 50.0 µM) it was 10.9%. The growth inhibition in assay [5] (setting [7]) is 60%; in assay [5] (setting [8]), 97% (active); in assay [5] (at 50.0 µM) it was 75.8% (active); in assay [6] (setting [7]), 69%; in assay [6] (setting [8]), 98% (active); in assay [6] (at 50.0 µM) it was 90.4% (active).

`O=[As]c1cccc2ccccc12` (configuration not stated): the growth inhibition in assay [1] (setting [7]) is 99% (active); in assay [1] (setting [8]), 99% (active); in assay [1] (at 50.0 µM), 99.3% (active); in assay [2] (setting [7]), 100% (active); in assay [2] (setting [8]), 100% (active); in assay [2] (at 50.0 µM), 99.6% (active). Further, the growth inhibition in assay [3] (setting [7]) was 99% (active); in assay [3] (setting [8]), 99% (active); in assay [3] (at 50.0 µM), 99.7% (active); in assay [4] (setting [7]), 100% (active); in assay [4] (setting [8]), 99% (active); in assay [4] (at 50.0 µM), 99.2% (active). In addition, the growth inhibition in assay [5] (setting [7]) was 99% (active); in assay [5] (setting [8]), 99% (active); in assay [5] (at 50.0 µM), 99.3% (active); in assay [6] (setting [7]), 99% (active); in assay [6] (setting [8]), 99% (active); in assay [6] (at 50.0 µM) it was 99.3% (active).
